Growth data for 13 compounds are collected here from PubChem BioAssay (NCI).

Compounds without any hit were thinned out: in the full panel of roughly 83,000, 20% have a hit.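 Activity criterion: percent growth below 10, measured after cells in 96-well plates were exposed to a single compound concentration for 48 hours.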 A number with no mark means an inactive call. Calls of active or inactive are those of the source.

What all share (assay): NCI-60 one-dose screen, 48 h (100 = growth as untreated, 0 = no growth, -100 = all killed)
Common to all, as to settings: 10 µM unless noted

For test [1], the system named is HCT-15 colon.
The test system of test [2] is HT29 colon.
Test [3] deals with SNB-75 CNS.
For test [4], the system named is SNB-19 CNS.
Test [5] has as its system U251 CNS.
For test [6], the system named is PC-3 prostate.
Test [7] concerns SK-MEL-5 melanoma.
Test [8] deals with UACC-62 melanoma.
Test [9] concerns LOX IMVI melanoma.
Test [10] deals with SK-MEL-28 melanoma.

For the compound `COc1ccc(/C=C2/C(=O)Nc3cc(Cl)c(-c4csc(N)n4)cc32)cc1`, the growth in test [1] is 39.9%; in [2] it was 27.9%; in test [3], 37.5%; in test [4] it was 45.5%; in test [5] it was 46.3%; in [6], 50.3%. For the same compound, the growth is 19.1% in [7], 37.6% in [8], 48.6% in test [9] and 70.1% in test [10].

Consider `O=C(Nc1ccc(F)cc1)Nc1ccc(Br)c(C(F)(F)F)c1`, for which the growth in [1] is 8.12% (active); in test [2], 6.61% (active); in test [3] it was 22.2%; in [4], 19.8%; in test [5] it was 11.6%; in test [6], 4.68% (active). The growth in test [7] is 4.53% (active); in [8], 21.7%; in [9], -16.7% (active); in test [10] it was 20.8%.

With `O=C(O)c1ccc(-c2nn(-c3ccc(C(=O)O)cc3)cc2/C=N/Nc2c(F)c(F)cc(F)c2F)cc1`, the growth in [1] is 107%; in [2], 99.6%; in test [3], 105%; in test [4], 110%; in [5], 104%; in test [6], 101%. Also, the growth is 107% in [7], 106% in test [8], 100% in test [9] and 104% in test [10].

As to `O=c1c2ccccc2sc2c(N3CCCC3)nc3ccccc3c12`, the growth was 94% in test [1]; 92.3% in [2]; 86.6% in test [3]; 95.9% in test [4]; 98.5% in [5]; 83.4% in test [6]. In addition, the growth in test [7] is 92.6%; in test [8] it was 79%; in test [9] it was 85.9%; in [10] it was 120%.

For `Cl[C@@H]1CCO[C@H](c2cc3ccccc3c3ccccc23)C1`, the growth in [1] is 96.9%; in [2] it was 98.8%; in [3], 103%; in test [4], 91.7%; in [5] it was 90.6%; in test [6], 92.8%. For the same compound, the growth is 93% in test [7], 85.2% in test [8], 97.6% in test [9] and 104% in test [10].

As to `NC(N)=N/N=C/c1ccc([N+](=O)[O-])cc1`, the growth in [1] is 105%; in test [2], 105%; in [3] it was 83.4%; in test [4], 109%; in [5] it was 105%; in test [6], 94.5%. Also, the growth was 100% in [7], 91.6% in test [8], 96% in [9] and 109% in test [10].

For `COc1ccccc1S(=O)(=O)Nc1ccc2c3c(cc(-c4ccoc4)nc13)C(=O)N2C`, the growth in [1] was 66.6%; in [2], 43.8%; in test [3], 16.6%; in [4], 75.9%; in [5], 77.9%; in test [6], 66.9%. The growth in test [7] was 56.6%; in test [8] it was 38.3%; in test [9], 51.9%; in [10], 75.6%.

For `Cc1cn([C@]2(CF)O[C@H](CO)C2C)c(=O)[nH]c1=O` (stereo not given in full), the growth is 112% in [1]; 112% in [2]; 116% in [3]; 118% in [4]; 103% in test [5]; 117% in test [6]. The growth in [7] was 89.4%; in test [8] it was 122%; in test [9] it was 97.9%; in test [10], 121%.

`CCCCNc1cc(C(=O)O)cc(S(N)(=O)=O)c1Oc1ccccc1`: the growth in test [1] was 108%; in [2], 112%; in test [3], 90.4%; in test [4], 106%; in test [5] it was 99.8%; in test [6], 95.7%. For the same compound, the growth is 95.3% in [7], 101% in test [8], 93.5% in test [9] and 109% in test [10].

For the compound `COc1cc(NC(=O)C#Cc2ccccc2)c(OC)cc1Cl`, the growth is 20.6% in test [1]; 29.3% in test [2]; 65.8% in test [3]; 40.7% in [4]; 39.5% in test [5]; 38.1% in [6]. The growth in test [7] is 30.1%; in test [8] it was 36.8%; in test [9] it was 17.2%; in [10], 84.2%.

As for `Clc1ccc(CN2COc3c(ccc4cccnc34)C2)cc1Cl`, the growth in test [1] is 16.3%; in test [2] it was 30.3%; in [3] it was 9.33% (active); in [4], 18.5%; in test [5], 9.29% (active); in test [6], 27.9%. Further, the growth in test [7] was -1% (active); in test [8], -38% (active); in test [9], 2.29% (active); in [10], 33.5%.

Consider `CC(C)NCC(O)COc1ccc(CC(N)=O)cc1` (stereo not given), for which the growth in [1] was 99.3%; in test [2] it was 103%; in test [3], 99%; in test [4], 106%; in [5], 101%; in [6], 92.5%. Also, the growth in test [7] was 94.9%; in [8], 107%; in test [9] it was 98.1%; in [10], 103%.

In the case of `COc1ccc(-c2c(C#N)cnc(N)c2-c2nc3cc(C)c(C)cc3[nH]2)cc1`, the growth was 60.3% in [1]; 37.3% in test [2]; 84.2% in test [3]; 67.6% in test [4]; 1.05% (active) in [5]; 57.8% in test [6]. In addition, the growth in test [7] was 32.2%; in test [8] it was 56.1%; in [9] it was 59.6%; in test [10], 77%.
